What was measured:
Assay in all cases: DAPPL (digital affinity profiling via proximity ligation, sequencing); 10 mM Tris-HCl pH 7.5, 50 mM NaCl, 1 mM DTT, 4% glycerol, room temperature, 30 min; GST-TFs on glutathione beads, 16-mer random dsDNA library, 0.1% formaldehyde crosslink after washing; high values mean tight binding
[1] = target: T1, FEV (Homo sapiens, UniProt Q99581 1-238); details: protein: recombinant; tags: N-terminal GST; dsDNA, one strand shown
T1 sequence: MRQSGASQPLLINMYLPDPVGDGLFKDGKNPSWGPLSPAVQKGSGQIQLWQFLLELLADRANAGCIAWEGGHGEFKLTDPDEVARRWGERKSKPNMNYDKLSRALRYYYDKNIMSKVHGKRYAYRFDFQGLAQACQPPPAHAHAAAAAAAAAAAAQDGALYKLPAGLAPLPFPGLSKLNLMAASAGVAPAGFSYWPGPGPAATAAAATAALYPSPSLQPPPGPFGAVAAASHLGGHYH
Outline: (§1)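 Binding signal is defined as a hexamer's read frequency for one factor over its frequency for the tag-only sample. To obtain reads, GST-fused human transcription factors were expressed in yeast, captured on glutathione beads, barcoded with DNA and pooled with that sample. Pools met 200 nmole of a 16-mer random double-stranded DNA library in Tris/NaCl/DTT/glycerol buffer for 30 min at room temperature before washing, 0.1% formaldehyde crosslinking, proximity ligation (BsaI/T4 ligase, 1 h, 37 °C), PCR and Illumina NextSeq500 sequencing.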

[2] = target: ETV5 (Homo sapiens, UniProt P41161 1-510); details: protein: recombinant; tags: N-terminal GST; dsDNA, one strand shown
Chain of ETV5 (P41161 whole entry): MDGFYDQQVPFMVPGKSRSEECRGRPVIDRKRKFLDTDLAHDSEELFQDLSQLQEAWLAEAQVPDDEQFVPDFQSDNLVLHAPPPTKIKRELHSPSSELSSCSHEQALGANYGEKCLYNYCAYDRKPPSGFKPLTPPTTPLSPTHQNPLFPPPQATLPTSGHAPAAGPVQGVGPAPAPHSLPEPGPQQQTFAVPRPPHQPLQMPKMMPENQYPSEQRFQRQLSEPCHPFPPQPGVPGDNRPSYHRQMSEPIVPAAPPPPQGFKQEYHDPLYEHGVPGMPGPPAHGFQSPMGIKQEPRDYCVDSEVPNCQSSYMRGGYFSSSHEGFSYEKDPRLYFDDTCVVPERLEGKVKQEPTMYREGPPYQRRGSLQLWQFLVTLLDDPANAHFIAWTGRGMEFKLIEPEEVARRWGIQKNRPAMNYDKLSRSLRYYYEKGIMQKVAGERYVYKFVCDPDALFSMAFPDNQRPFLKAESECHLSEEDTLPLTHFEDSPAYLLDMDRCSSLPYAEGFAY
Outline: as §1

[3] = target: HSF1 (Homo sapiens, UniProt Q00613 1-529); details: protein: recombinant; tags: N-terminal GST; chain copies: 3; dsDNA, one strand shown
Chain of HSF1 (Q00613 whole entry): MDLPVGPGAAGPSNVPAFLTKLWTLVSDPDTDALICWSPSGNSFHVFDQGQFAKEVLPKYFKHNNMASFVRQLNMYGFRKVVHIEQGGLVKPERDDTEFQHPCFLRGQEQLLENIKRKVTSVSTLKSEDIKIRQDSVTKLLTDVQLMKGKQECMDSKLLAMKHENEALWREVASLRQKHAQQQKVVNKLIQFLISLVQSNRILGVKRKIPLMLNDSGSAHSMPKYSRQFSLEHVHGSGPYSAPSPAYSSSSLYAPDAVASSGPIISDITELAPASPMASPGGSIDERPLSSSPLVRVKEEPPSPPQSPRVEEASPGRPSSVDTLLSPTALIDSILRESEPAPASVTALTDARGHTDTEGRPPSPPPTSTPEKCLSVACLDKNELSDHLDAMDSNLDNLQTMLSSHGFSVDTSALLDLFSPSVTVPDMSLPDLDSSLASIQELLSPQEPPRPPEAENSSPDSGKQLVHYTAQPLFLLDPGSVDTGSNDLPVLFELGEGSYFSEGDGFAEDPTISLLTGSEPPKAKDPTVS
Outline: as §1

[4] = target: T2, SPIC (Homo sapiens, UniProt Q8N5J4 1-248); details: protein: recombinant; tags: N-terminal GST; dsDNA, one strand shown
T2 sequence: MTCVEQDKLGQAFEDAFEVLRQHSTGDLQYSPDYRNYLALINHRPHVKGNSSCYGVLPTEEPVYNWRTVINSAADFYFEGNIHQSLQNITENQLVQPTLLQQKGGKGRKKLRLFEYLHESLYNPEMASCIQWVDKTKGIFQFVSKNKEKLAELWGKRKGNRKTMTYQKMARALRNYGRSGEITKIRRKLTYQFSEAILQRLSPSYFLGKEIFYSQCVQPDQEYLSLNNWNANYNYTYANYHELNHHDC
Outline: as §1

[5] = target: ELF4 (Homo sapiens, UniProt Q99607 1-663); details: protein: recombinant; tags: N-terminal GST; dsDNA, one strand shown
Chain of ELF4 (Q99607 whole entry): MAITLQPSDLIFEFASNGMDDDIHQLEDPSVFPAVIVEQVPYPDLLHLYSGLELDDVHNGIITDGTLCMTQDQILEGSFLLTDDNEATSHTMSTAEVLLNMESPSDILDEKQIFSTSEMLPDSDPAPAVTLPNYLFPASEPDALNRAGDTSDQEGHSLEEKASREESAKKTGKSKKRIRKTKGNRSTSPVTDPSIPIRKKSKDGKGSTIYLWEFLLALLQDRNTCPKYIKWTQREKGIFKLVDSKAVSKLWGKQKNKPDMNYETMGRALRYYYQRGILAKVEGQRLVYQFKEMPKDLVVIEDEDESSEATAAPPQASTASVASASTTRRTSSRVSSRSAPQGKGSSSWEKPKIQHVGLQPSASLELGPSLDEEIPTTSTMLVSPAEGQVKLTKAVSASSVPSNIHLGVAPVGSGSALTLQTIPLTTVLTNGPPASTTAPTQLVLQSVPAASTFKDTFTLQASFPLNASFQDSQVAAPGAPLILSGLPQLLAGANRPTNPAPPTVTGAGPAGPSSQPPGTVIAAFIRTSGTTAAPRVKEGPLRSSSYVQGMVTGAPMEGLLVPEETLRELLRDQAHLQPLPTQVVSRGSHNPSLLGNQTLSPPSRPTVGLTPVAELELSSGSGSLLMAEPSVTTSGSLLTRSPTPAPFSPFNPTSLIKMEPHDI
Outline: as §1

[6] = target: T3, ELK4 (Homo sapiens, UniProt P28324-2 1-405); details: protein: recombinant; tags: N-terminal GST; dsDNA, one strand shown
T3 sequence: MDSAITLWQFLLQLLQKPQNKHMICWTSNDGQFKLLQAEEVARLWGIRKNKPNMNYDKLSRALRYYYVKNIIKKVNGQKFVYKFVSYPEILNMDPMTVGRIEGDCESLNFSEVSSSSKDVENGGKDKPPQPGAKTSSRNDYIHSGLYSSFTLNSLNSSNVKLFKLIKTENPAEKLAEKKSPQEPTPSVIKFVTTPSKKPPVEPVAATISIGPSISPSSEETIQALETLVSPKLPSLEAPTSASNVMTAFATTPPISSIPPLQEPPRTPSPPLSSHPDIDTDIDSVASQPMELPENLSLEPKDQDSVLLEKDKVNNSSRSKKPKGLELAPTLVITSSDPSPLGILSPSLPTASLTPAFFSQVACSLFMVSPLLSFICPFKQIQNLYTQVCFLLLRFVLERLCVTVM
Outline: as §1

[7] = target: T4, ETV2 (Homo sapiens, UniProt O00321 1-342); details: protein: recombinant; tags: N-terminal GST; dsDNA, one strand shown
T4 sequence: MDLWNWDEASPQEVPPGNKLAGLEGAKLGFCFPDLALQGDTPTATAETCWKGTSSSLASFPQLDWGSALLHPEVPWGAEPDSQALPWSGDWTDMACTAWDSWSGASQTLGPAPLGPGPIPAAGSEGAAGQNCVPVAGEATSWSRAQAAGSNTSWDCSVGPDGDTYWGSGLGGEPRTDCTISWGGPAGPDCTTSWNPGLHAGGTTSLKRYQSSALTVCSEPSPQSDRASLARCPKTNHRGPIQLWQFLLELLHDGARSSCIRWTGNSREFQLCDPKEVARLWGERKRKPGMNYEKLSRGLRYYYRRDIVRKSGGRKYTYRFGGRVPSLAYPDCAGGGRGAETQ
Outline: as §1

[8] = target: T5, ELF3 (Homo sapiens, UniProt P78545 1-371); details: protein: recombinant; tags: N-terminal GST; dsDNA, one strand shown
T5 sequence: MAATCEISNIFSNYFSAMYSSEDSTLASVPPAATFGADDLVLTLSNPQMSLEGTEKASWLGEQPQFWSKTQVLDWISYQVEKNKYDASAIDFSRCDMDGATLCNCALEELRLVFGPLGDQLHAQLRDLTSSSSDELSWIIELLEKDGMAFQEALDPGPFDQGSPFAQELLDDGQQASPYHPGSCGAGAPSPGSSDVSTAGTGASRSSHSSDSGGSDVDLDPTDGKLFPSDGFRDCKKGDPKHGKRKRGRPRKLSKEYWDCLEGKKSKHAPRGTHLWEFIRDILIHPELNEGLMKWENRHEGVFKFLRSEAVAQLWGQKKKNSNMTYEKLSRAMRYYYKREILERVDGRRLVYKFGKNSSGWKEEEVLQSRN
Outline: as §1

[9] = target: CRX (Homo sapiens, UniProt O43186 1-299); details: protein: recombinant; tags: N-terminal GST; dsDNA, one strand shown
Chain of CRX (O43186 whole entry): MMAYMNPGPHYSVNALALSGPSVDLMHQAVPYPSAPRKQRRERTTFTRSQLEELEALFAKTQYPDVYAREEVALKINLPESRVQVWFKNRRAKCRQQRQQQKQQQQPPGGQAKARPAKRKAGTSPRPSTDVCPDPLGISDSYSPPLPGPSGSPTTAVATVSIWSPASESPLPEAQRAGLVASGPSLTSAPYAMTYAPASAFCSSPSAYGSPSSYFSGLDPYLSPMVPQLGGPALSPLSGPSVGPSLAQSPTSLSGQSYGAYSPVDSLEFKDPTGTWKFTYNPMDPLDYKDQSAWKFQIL
Outline: as §1

[10] = target: ETV1 (Homo sapiens, UniProt P50549 1-477); details: protein: recombinant; tags: N-terminal GST; dsDNA, one strand shown
Chain of ETV1 (P50549 whole entry): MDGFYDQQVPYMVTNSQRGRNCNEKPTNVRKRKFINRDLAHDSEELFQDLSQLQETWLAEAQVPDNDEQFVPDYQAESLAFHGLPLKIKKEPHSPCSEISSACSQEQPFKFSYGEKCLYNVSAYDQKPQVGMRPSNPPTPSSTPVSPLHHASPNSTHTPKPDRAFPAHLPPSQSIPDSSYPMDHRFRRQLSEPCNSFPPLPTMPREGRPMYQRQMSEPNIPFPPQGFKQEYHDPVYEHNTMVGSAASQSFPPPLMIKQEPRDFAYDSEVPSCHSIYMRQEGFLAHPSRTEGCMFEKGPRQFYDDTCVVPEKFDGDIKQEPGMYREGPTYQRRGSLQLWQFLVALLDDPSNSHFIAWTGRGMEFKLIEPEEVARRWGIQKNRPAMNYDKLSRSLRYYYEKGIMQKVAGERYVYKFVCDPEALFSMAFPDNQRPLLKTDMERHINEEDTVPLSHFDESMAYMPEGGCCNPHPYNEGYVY
Outline: as §1

Sequence: ACGTTT
- binding signal [1]: 1.22 fold enrichment (6-mer frequency, TF over GST control)
- binding signal [2]: 1.15 fold enrichment (6-mer frequency, TF over GST control)
- binding signal [3]: 1.05 fold enrichment (6-mer frequency, TF over GST control)
- binding signal [4]: 1.29 fold enrichment (6-mer frequency, TF over GST control)
- binding signal [5]: 1.14 fold enrichment (6-mer frequency, TF over GST control)
- binding signal [6]: 1.22 fold enrichment (6-mer frequency, TF over GST control)
- binding signal [7]: 1.18 fold enrichment (6-mer frequency, TF over GST control)
- binding signal [8]: 1.08 fold enrichment (6-mer frequency, TF over GST control)
- binding signal [9]: 1 fold enrichment (6-mer frequency, TF over GST control)
- binding signal [10]: 1.22 fold enrichment (6-mer frequency, TF over GST control)
